Rows were chosen to be rich in hits. Some 6.3% of all compounds tested hit in one or more screens of this group.
RORg inh: qHTS for inhibitors of ROR gamma transcriptional activity; Nuclear receptor ROR-gamma (Mus musculus), P51450; Drosophila S2 Gal4-RORgamma UAS-luciferase reporter, 20 h; Potency, µM (top dose mostly 53.6 µM), for inactives: at the top dose activity change, negative = inhibition, hits mostly inhibitors; 310,000 tested, 5.4% active; AID 2551, 2010; also: % is scaled to controls: 0 for no effect and ±100 for the full control effect; nearly all actives have a fitted effect of over 60% in size
Target sequence (P51450 whole entry, looked up, the tested form may be a part): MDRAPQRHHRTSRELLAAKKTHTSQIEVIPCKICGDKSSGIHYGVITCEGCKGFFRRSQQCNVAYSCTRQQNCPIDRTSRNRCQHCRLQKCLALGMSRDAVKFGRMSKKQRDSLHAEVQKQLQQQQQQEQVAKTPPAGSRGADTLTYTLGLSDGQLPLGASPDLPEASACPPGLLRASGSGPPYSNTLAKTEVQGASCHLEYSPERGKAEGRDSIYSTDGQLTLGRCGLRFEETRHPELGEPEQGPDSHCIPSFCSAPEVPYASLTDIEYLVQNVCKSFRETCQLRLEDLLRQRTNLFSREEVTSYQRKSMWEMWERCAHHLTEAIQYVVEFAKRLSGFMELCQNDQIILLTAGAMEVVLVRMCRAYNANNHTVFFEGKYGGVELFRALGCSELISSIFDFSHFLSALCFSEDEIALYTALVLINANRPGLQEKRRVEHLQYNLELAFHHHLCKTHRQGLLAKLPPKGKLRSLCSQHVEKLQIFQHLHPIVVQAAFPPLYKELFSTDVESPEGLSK
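Stably transfected Drosophila Schneider cells are the test system, with ROR gamma fused to Gal4 and luciferase under UAS control; luminescence is read after 20 hr of 700 uM copper sulfate induction at ambient temperature.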
HepG2 tox: qHTS for Inhibitors of TGF-b: Cytotox Counterscreen; HepG2 CAGA-GFP viability, ATP luminescence, 18 h; Potency, µM (doses to about 46.1 µM), inactives show at the top dose activity change, negative = cytotoxicity, most hits filed as cytotoxic; 410,000 tested, 0.76% active; AID 588856, 2011
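HepG2 CAGA-GFP cells (1000/well, DMEM with 1% FBS) received compound, then TGF-beta at 500 pg/mL final, and were incubated 18 hours at 37 degrees C. Viability was read by CellTiter-Glo luminescence. Media-only wells were set as complete cell-killing and DMSO as no toxicity.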
S2 tox: Viability Counterscreen for Primary qHTS for Inhibitors of ATXN expression; S2 cells (HEK-293 line with an ATXN2-luciferase reporter) viability, CellTiter-Fluor protease fluorescence, 24 h; 400,000 tested, 0.49% active; Potency, µM (series often up to 56.7 µM), actives largely listed as cytotoxic; also: nearly all actives have a fitted effect of over 40% in size
Gal4-VP16 FLuc: VP16 counterscreen qHTS for inhibitors of ROR gamma transcriptional activity | Potency, µM (series often up to 53.6 µM), for the others: at the highest dose activity, negative = inhibition, hits mostly inhibitors | Drosophila S2 Gal4-VP16 UAS-luciferase, luminescence, 20 h | 310,000 tested, 3.5% active;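 also: Gal4-VP16 expression switched on by copper sulfate through the metallothionein promoter; % is scaled to controls: 0 for no effect and ±100 for the full control effect; nearly all actives have a fitted effect of over 50% in size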
TGFb inhibitor: qHTS for Inhibitors of TGF-b; HepG2 CAGA-GFP TGF-b/SMAD3 reporter, GFP fluorescence, 18 h; TGF-beta stimulated, 500 pg/mL final; Potency, µM (highest dose often 46.1 µM), for inactives: at the highest dose activity, negative = inhibition, hits mostly inhibitors; 410,000 tested, 1.2% active; AID 588855, 2011; also: % is scaled to controls: 0 for no effect and ±100 for the full control effect; nearly all actives have a fitted effect of over 65% in size
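First, reporter cells (HEPG2 CAGA-GFP) rested 2 h at 37 degrees C. Next, compounds were pinned in and TGF-beta added to 500 pg/mL final. After 18 h, GFP was imaged per cell and summed per well.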
ATXN2 expr inh: Primary qHTS for Inhibitors of ATXN expression; HEK-293 ATXN2-luciferase reporter, luminescence, 24 h; Potency, µM (doses to about 57 µM), without a hit: at the highest dose activity change, negative = inhibition, most hits filed as inhibitors; 360,000 tested, 0.72% active; also: % is scaled to controls: 0 for no effect and ±100 for the full control effect; nearly all actives have a fitted effect of over 55% in size
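qHTS (up to 57 uM final) was run with 24 h compound exposure of reporter cells at 37 °C. Each well was multiplexed: SteadyGlo luminescence measured ATXN2-luciferase expression after a fluorogenic Gly-Phe-AFC viability readout (25 uM final).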
* = called active by the depositor; i = inactive; u = inconclusive; x = not tested or not shown; ! = not confirmed by another sample; [ ] = remark or other dose. Calls follow the shape of the dose curve; as a rule, active = well fitted curve in the direction sought with a large enough effect; inconclusive = small, poorly fitted or top-dose-only effect, or another doubt; inactive = no such curve, though single readings can be large; an effect the other way counts as inactive or inconclusive. Potency is read from the fitted curve at half-maximal effect.

SMILES | RORg inh | HepG2 tox | S2 tox | Gal4-VP16 FLuc | TGFb inhibitor | ATXN2 expr inh
CNC(=O)c1ccc(-c2cnc3ncc(Cc4ccc5ncccc5c4)n3n2)cc1F | x | x | x | x | x | 20%
COCCc1ccc(OCC2CO2)cc1 (stereo not drawn) | x | x | i | x | x | 7%
CCc1c(C)sc(NC(=O)c2cc(CC(C)C)on2)c1C#N | -13% | -35% | i | 1% | 6% | 5%
N#CC1=C(S)N=C(N)C(c2nc(-c3ccccc3)cs2)C12CCCCC2 (stereo not drawn) | 10µM* | -1% | i | u | -22% | 42%
Cc1cccc(-c2nn(-c3ccccc3)cc2CNCCO)c1 | x | -52% | x | x | u | x
O=C(CCN1CCCC1Cc1ccccc1)c1ccc2c(c1)OCCO2 (stereo not drawn) | 5µM* | -113% | x | 5.6µM* | 11µM* | u
CC1(C(=O)NS(=O)(=O)C2CC2)CCCN(C(=O)c2cc3ccccc3s2)C1 (stereo not drawn) | x | 9% | i | x | -4% | -5%
CCCNC(=S)NNC(=O)c1cc(C2CC2)nc2ccccc12 | 11µM* | -2% | i | 10µM* | 2% | 0%
O=C(Nc1ccc(N2CCN(C(=O)c3ccco3)CC2)c(Cl)c1)c1cc2ccccc2o1 | u | -13% | x | -17% | 1% | 20µM*
CCN(CCCNC(=O)c1cc2c(=O)[nH]c3ccc(C)cc3c2s1)Cc1ccccc1 | x | 13µM* | u | x | 11µM* | u
CCOC(=O)[C@H](CCc1ccccc1)N[C@@H](C)C(=O)N1CCCC1C(=O)O (stereo partly drawn) | x | x | x | x | x | -6%
COc1ccc(-c2cc(C(F)(F)F)nc(S(=O)(=O)CCCC(=O)Nc3cccc(O)c3)n2)cc1OC | 10µM* | 5.6µM* | x | 11µM* | 3.5µM* | -98%
CCOc1ccc(C(=O)Nc2ccc(NC(=O)c3cccs3)cc2)cc1[N+](=O)[O-] | 14µM* | -1% | i | u | -1% | -20%
CCOC(=O)Cc1csc(NC(=O)CSc2nnc(-c3ccc(F)cc3)o2)n1 | 4µM* | -14% | i | u | -2% | -9%
COc1ccc(Cn2c(-c3ccc(OC)cc3)nc3ccccc32)cc1 | 11µM* | 13% | u | u | -1% | -4%
CN(C)/C=N/C(=S)Nc1ccc(Cl)cc1 | 6.3µM* | -6% | x | -10%[10 µM] | -14% | 11%
CCOC(=O)C1(Cc2ccc(Cl)cc2)CCN(C(C)Cc2ccc(O)c(OC)c2)CC1 (stereo not drawn) | -12% | -43% | i | 16µM* | u | -19%
OC(c1ccccc1)c1nc(-c2cccc(C(F)(F)F)c2)cs1 (stereo not drawn) | x | -58% | u | x | u | 6%
CN1CCN(C(=S)NC(=O)/C=C/c2cccs2)CC1 | 10µM* | -32% | i | u | 13% | 4%
N#CCCS(=O)(=O)c1ccccc1 | 7% | x | x | -9% | x | x
O=C(NC(=S)N1CCc2ccccc21)c1ccccc1Cl | 0.45µM* | -17% | i | 1µM* | -19% | -12%
COc1ccc(N=c2oc3ccc(OC)cc3cc2-c2nc3ccccc3[nH]2)cc1 | 10µM* | -21% | x | -7% | 104% | -36%
CCOc1cccc(C2c3c(oc4ccccc4c3=O)C(=O)N2c2nc(C)c(C(=O)OC)s2)c1 (stereo not drawn) | x | -5% | i | x | u | -6%
O=C1C(Cl)=C(NCCCO)C(=O)c2ccccc21 | 11µM* | -95% | i | u | u | -37%
CCC1Oc2ccc(C)cc2N(CC(=O)NCc2cccc(OC)c2)C1=O (stereo not drawn) | u | -1% | i | 22µM* | -2% | -1%
SMILES | RORg inh | HepG2 tox | S2 tox | Gal4-VP16 FLuc | TGFb inhibitor | ATXN2 expr inh
CCN(CC)c1ccc(S(=O)(=O)N2CCOCC2)cc1NC(=O)COC(=O)/C=C/c1ccco1 | x | -5% | i | x | 5% | -5%
OC(c1cccc(Cl)c1)c1ncc(-c2ccc(Oc3ccccc3)cc2)[nH]1 (stereo not drawn) | x | 11µM* | x | x | 18µM* | u
COc1cccc(N2C(=O)C(CC(=O)Nc3cccc(F)c3)N(C3CCCC3)C2=O)c1 (stereo not drawn) | x | -4% | x | x | -16% | x
COc1ccc(OC)c(CN2CCN(c3ccc(S(=O)(=O)N4CCCC4)cn3)CC2)c1 | x | -33% | i | x | u | -11%
O=C(CN1CCCC1)Nc1ccc(-c2nc3cc(NC(=O)CN4CCCC4)ccc3o2)cc1 | -16% | -36% | 13µM* | -19% | u | u
CCc1cccc(CC)c1N(COC)C(=O)Cn1cnc2ccccc21 | 10µM* | 6% | i | 15% | -9% | 0%
Cc1ccc(C(=O)NCc2nc3ccccc3[nH]2)o1 | -21% | -1% | i | -20% | -5% | -3%
Brc1ccc2nc(-c3ccco3)c(CC3CCCCC3)n2c1 | x | -31% | i | x | 11µM* | -5%
CN(C)S(=O)(=O)c1ccc(C(=O)Nc2nc3ccccc3[nH]2)cc1 | 11µM* | 3% | i | u | 2% | 49%
Cc1ccc(SC[C@H](C)CN2CC[C@H](O)CCC2=O)cc1 | x | -14% | x | x | -3% | x
CC(=O)Nc1ccccc1OCC(=O)c1cc(C)n(Cc2cccs2)c1C | -38% | -33% | i | 1.3µM* | -25% | 45%
Cc1ccc(NC(=S)c2nc3ccccc3[nH]2)c(C)c1 | 14µM* | -23% | i | u | -19% | 82%
CCN(C(=O)c1cccs1)c1nc(-c2ccc(OC)cc2)cs1 | 33% | -7% | i | 4% | 6% | 36%
O=C(NCc1ccccc1Cl)c1ccc(Nc2nc3ccccc3n3nnnc23)cc1 | x | 9% | x | x | 2% | x
O=C1c2cccc3c([N+](=O)[O-])ccc(c23)C(=O)N1c1ccc(Cl)cn1 | u | -1% | x | 7.9µM* | 28% | u
COc1ccc(CNCCC(c2ccc(OC(C)C)cc2)C(C)C)cc1OC (stereo not drawn) | -28% | 16µM* | x | -25% | u | 32µM*
NNC(=S)Nc1ccc(Cl)cc1 | 11µM* | -23% | i | u | 5% | -14%
O=S(=O)(c1ccc(Br)cc1)N1CCN(c2nc(-c3ccccc3)nc3ccccc23)CC1 | x | 18% | x | x | 22% | x
COC(=O)[C@@]1(Cc2ccc(F)cc2)[C@H]2c3cc(C(=O)N4CCCC4)n(CCCNc4ncc(C(F)(F)F)cc4Cl)c3C[C@H]2CN1C(=O)c1ccccc1 | 34% | -6% | u | 2% | -36% | 0%
O=C(O)c1ccc(NC(=O)c2cccc(S(=O)(=O)Nc3ccc(C(=O)O)cc3)c2)cc1 | -8% | -18% | i | -21% | -8% | -16%
Cn1c(=O)c2ccccc2n2c(=S)[nH]nc12 | u | 0% | i | -15% | 4% | -15%
CCN(CC)CCCNC(=O)c1nn(-c2ccc(C)cc2)c(=O)c2c1c1ccccc1n2C | x | -29% | i | x | 5% | -10%
